A short description of experiment [1]: Viability qHTS for spleen associated tyrosine kinase inhibitor (SYKi) drug resistant MV4-11 cells (AID 1963824). Also: nearly all actives have a fitted effect of over 35% in size. Also: potency is read from the fitted curve at half-maximal effect. In outline:
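CellTiter-Glo luminescence, read 10 min after reagent addition, reports viability after a 72 hr compound exposure. Cells are an MV4-11 line made resistant to SYK inhibition, seeded at 500 per well onto compound-containing plates.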
(In general: qHTS replaces the single test concentration by a dilution series.)

Experiment [2] is described as follows: Quantitative highthroughput screen to assess conditional lethalithy of NOMO1 cells grown in RPMI1640 with untreated serum (RPMI+s) (AID 1963876). Also: nearly all actives have a fitted effect of over 35% in size. Also: potency is read from the fitted curve at half-maximal effect.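 As to Viability: 100% = DMSO wells and 0% = empty wells without cells.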 Put shortly:
(§1)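 Each medium arm—HPLM with 10% dialyzed FBS, or RPMI1640 with 5 mM glucose and 10% untreated or dialyzed FBS—was screened against an 11-point, 3-fold compound titration for 48 h at 37 °C, with CellTiter-Glo luminescence as endpoint.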

Experiment [3] is described as follows: Quantitative highthroughput screen to assess conditional lethalithy of NOMO1 cells grown in RPMI1640 with dialyzed fetal bovine serum (RPMI+ds) (AID 1963877). Also: nearly all actives have a fitted effect of over 30% in size. Also: potency is read from the fitted curve at half-maximal effect.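 As to Viability: series mostly up to about 46 µM; 100% = DMSO control wells and 0% = empty wells.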 Put shortly:
as §1

Experiment [4] in a line: Quantitative highthroughput screen to assess conditional lethalithy of NOMO1 cells grown in Human Plasma-Like Medium with dialyzed fetal bovine serum (HPLM+ds) (AID 1963878). Also: nearly all actives have a fitted effect of over 35% in size. Also: potency is read from the fitted curve at half-maximal effect.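 As to Viability: 100% = DMSO wells and 0% = empty wells on each plate.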 Put shortly:
as §1

Experiment [5] is described as follows: Quantitative highthroughput screen to assess conditional lethalithy of P12 Ichikawa cells grown in Human Plasma-Like Medium with dialyzed fetal bovine serum (HPLM+ds) (AID 1963879). Also: nearly all actives have a fitted effect of over 35% in size. Also: potency is read from the fitted curve at half-maximal effect. As to Viability: series mostly up to about 46 µM. The settings on record: Potency: viability. In outline:
as §1

Experiment [6] in a line: Quantitative highthroughput screen to assess conditional lethalithy of P12 Ichikawa cells grown in RPMI1640 with dialyzed fetal bovine serum (RPMI+ds) (AID 1963880). Also: nearly all actives have a fitted effect of over 35% in size. Also: potency is read from the fitted curve at half-maximal effect.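 As to Viability: 100% = DMSO wells and 0% = empty wells on each plate.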 As to conditions: Potency: P12-Ichikawa viability. In outline:
as §1

Experiment [7] in a line: Quantitative highthroughput screen to assess conditional lethalithy of P12 Ichikawa cells grown in RPMI1640 with untreated serum (RPMI+s) (AID 1963881). The settings on record: Potency: viability. In outline: as §1
A short description of experiment [8]: Quantitative highthroughput screen to assess conditional lethalithy of SEM cells grown in Human Plasma-Like Medium with dialyzed fetal bovine serum (HPLM+ds) (AID 1963882). Also: nearly all actives have a fitted effect of over 35% in size. Also: potency is read from the fitted curve at half-maximal effect. As to Viability: series mostly up to about 46 µM. Put shortly:
as §1

Experiment [9] is described as follows: Quantitative highthroughput screen to assess conditional lethalithy of SEM cells grown in RPMI1640 with unreated serum (RPMI+s) (AID 1963883). Also: nearly all actives have a fitted effect of over 35% in size. Also: potency is read from the fitted curve at half-maximal effect.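 As to Viability: 100% = DMSO wells and 0% = empty wells without cells.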 Put shortly: as §1
The nature of experiment [10]: Quantitative highthroughput screen to assess conditional lethalithy of SEM cells grown in RPMI1640 with dialyzed fetal bovine serum (RPMI+ds) (AID 1963884). Also: nearly all actives have a fitted effect of over 35% in size. Also: potency is read from the fitted curve at half-maximal effect.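 As to Viability: series mostly up to about 46 µM; 100% = DMSO control wells and 0% = empty wells without cells.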 Put shortly:
as §1

Experiment [11] in a line: Cellular viability qHTS for adrenocortical cancer (ACC) cell line SW-13 (AID 1963989). Also: nearly all actives have a fitted effect of over 65% in size. Also: potency is read from the fitted curve at half-maximal effect.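 As to activity (max response): cells grown in serum-free medium with ITS supplement; % is scaled to controls: 0 for no effect and ±100 for the full control effect.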 The settings on record: SW-13 ACC cells viability, CellTiter-Glo, 48 h; activity (max response): stronger effect = lower value. In outline: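 IC50 and maximal-response values come from four-parameter logistic fits of titration data. SW-13 cells in serum-free medium received compounds (up to 46 uM final) for 48 h before CellTiter-Glo luminescence.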

Experiment [12] is described as follows: Cellular viability qHTS for adrenocortical cancer (ACC) cell line NCI-H295R (AID 1963990). Also: nearly all actives have a fitted effect of over 60% in size. Also: potency is read from the fitted curve at half-maximal effect. Put shortly: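 Adrenocortical carcinoma cells, suspended at 300 000 cells/mL in serum-free DMEM plus ITS, rested overnight before pin transfer of compound. After two days' incubation, ATP-dependent luminescence was recorded and curve-fitted.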

The structures appear in SMILES notation. “And” between values parts separate entries of the source, which are not always exact repeats. Equal entries are not always repeated. Inconclusive results are not listed. The source holds several records for some structures; these can differ, active in one and inactive in another. The source made the active and inactive calls. Calls follow the shape of the dose curve; as a rule, active = well fitted curve in the direction sought with a large enough effect; inconclusive = small, poorly fitted or top-dose-only effect, or another doubt; inactive = no such curve, though single readings can be large; an effect the other way counts as inactive or inconclusive.

In the case of `Clc1ccc(Nc2nnc(Cc3ccncc3)c3ccccc23)cc1`, the Potency in experiment [1] is 10.6 µM (active). Moreover, the Potency result in experiment [2], in [3], in [4], in experiment [5], in experiment [6] and in experiment [7] was “inactive” each time.

In the case of `CC1(C)Cc2c(-c3ccccc3)c(-c3ccc(Cl)cc3)c(CC(=O)O)n2C1`, the Potency in experiment [1] is 9.2 µM (active). Moreover, the Potency result in experiment [2], in experiment [3], in experiment [4], in experiment [5], in [6] and in [7] was “inactive” throughout. Also, the Potency entry in experiment [8], in experiment [9] and in [10] was “inactive” throughout.

`C[C@]12CC/C(=N\OCC(=O)O)C=C1CC[C@@H]1[C@@H]2[C@@H](O)C[C@@]2(C)[C@H]1CC[C@]2(O)C(=O)CO`: in experiment [1], the Potency entry is “inactive”.

Take `CC(C)C1=CC2=CCC3[C@](C)(CCC[C@@]3(C)C(=O)O)C2CC1O` (some centres undefined): the Potency result in [1] is “inactive”.

Turning to `CC(=O)NC(C)c1ccc(Oc2ccc(OC(C)C)cc2)cc1` (centres undefined), in experiment [1], the Potency was 10.8 µM (active). Besides, the Potency result in experiment [2], in [3], in experiment [4], in experiment [5], in experiment [6] and in experiment [7] was “inactive” in each case. Further, the Potency entry in experiment [8], in [9] and in [10] was “inactive” in each case.

Turning to `COc1ccc(C2CNC(=O)C2)cc1OC1CCCC1` (centres undefined), the Potency entry in [1], in [2], in [3], in experiment [4], in experiment [5] and in experiment [6] was “inactive” throughout. In addition, the Potency result in [7], in experiment [8], in experiment [9], in experiment [10] and in [12] was “inactive” each time. The activity (max response) in [11] was 1.73% (inactive) and 4.14% (inactive).

`CC(=O)N[C@H](Cc1c[nH]c2ccccc12)C(=O)OCc1cc(C(F)(F)F)cc(C(F)(F)F)c1`: the Potency in [1] is 23.1 µM (active).

Take `COC(=O)/C=C/C=C/C(=O)OC1C=C2COC(=O)C2(O)C2(C)CCCC(C)(C)C12` (centres undefined): the Potency in experiment [1] is 8.93 µM (active).

`CN(CCOc1ccc(CC2SC(=O)NC2=O)cc1)c1ccccn1` (centres undefined): the Potency in experiment [1] was 13.3 µM (active). Besides, the Potency result in [2], in experiment [3], in experiment [4], in experiment [5], in [6] and in experiment [7] was “inactive” throughout. Further, the Potency entry in experiment [8], in experiment [9], in [10] and in [12] was “inactive” throughout. Also, the activity (max response) in experiment [11] is -2.77% (inactive) and -12.8% (inactive).

`CNC(=O)c1ccc(C)c(-n2c(C)cc(OCc3ccc(F)cc3F)c(Br)c2=O)c1`: the Potency in experiment [1] is 8.2 µM (active). Moreover, the Potency result in experiment [2], in experiment [3], in [4], in experiment [5], in [6] and in experiment [7] was “inactive” throughout. Besides, the Potency result in experiment [8], in experiment [9], in [10] and in [12] was “inactive” throughout.

In the case of `CCOC(=O)c1c(C)n(C)c2ccc(O)cc12`, the Potency in [1] is 7.5 µM (active) and inactive. Further, the Potency result in [2], in experiment [3], in experiment [4], in experiment [5], in experiment [7] and in [8] was “inactive” each time. For the same compound, the Potency entry in experiment [9], in experiment [10] and in experiment [12] was “inactive” throughout. The activity (max response) in experiment [11] is 5.26% (inactive) and -18.4% (inactive).

Consider `O=C(NOC[C@H](O)CO)c1ccc(F)c(F)c1Nc1ccc(I)cc1F`, for which the Potency in [1] is 0.164 µM (active); in [2], 0.187 µM (active); in experiment [3] it was 0.0332 µM (active); in [4] it was 0.148 µM (active); in experiment [5], 20.9 µM (active); in [8] it was 7.43 µM (active). Further, the Potency in experiment [9] and in [10] was 11.8 µM (active) throughout.

In the case of `CN1CCC(=C2c3ccccc3C=Cc3ccccc32)CC1`, the Potency was 18.8 µM (active) in [1], 25.1 µM (active) in experiment [11] and 3.98 µM (active) in experiment [12]. Besides, the Potency entry in experiment [2], in [3], in experiment [4], in experiment [5], in experiment [6] and in experiment [7] was “inactive” each time. Moreover, the Potency result in experiment [8] and in [9] was “inactive” throughout.

In the case of `Cc1ccccc1C(C(=O)NC1CCCCC1)N(C(=O)CNc1ccc(C#N)cc1)c1cccc(F)c1` (centres undefined), the Potency entry in [1], in [2], in [3], in experiment [4], in experiment [5] and in [8] was “inactive” each time. Further, the Potency entry in experiment [9], in experiment [10] and in [12] was “inactive” each time. The activity (max response) in experiment [11] was -0.757% (inactive).

Take `Cc1cnc(Nc2ccc(CN3CCOCC3)cc2)nc1Nc1cccc(S(=O)(=O)NC(C)(C)C)c1`: the Potency in [1] was 372 nM (active) and 326 nM (active); in experiment [2], 4.18 µM (active); in [3], 4.69 µM (active); in [4] it was 4.69 µM (active); in experiment [5], 2.96 µM (active); in experiment [6] it was 4.18 µM (active). In addition, the Potency in experiment [8] is 0.743 µM (active); in experiment [10], 0.166 µM (active); in [11], 15.8 µM (active); in experiment [12], 4.47 µM (active).

As to `Cc1ccc(-n2nc(C(C)(C)C)cc2NC(=O)Nc2ccc(OCCN3CCOCC3)c3ccccc23)cc1`, the Potency in [1] was 2.59 µM (active); in experiment [8] it was 10.5 µM (active); in [10], 9.35 µM (active). Besides, the Potency result in [2], in experiment [3], in [4], in experiment [5] and in experiment [6] was “inactive” each time. Besides, the activity (max response) in experiment [11] was -16.6% (inactive).

As for `COc1cc(C(C)C)c(Oc2cnc(NC(CO)CO)nc2N)cc1I`, in experiment [1], the Potency was 14.8 µM (active). Also, the Potency entry in experiment [2], in experiment [3], in experiment [4], in experiment [5], in experiment [6] and in experiment [7] was “inactive” each time. For the same compound, the Potency result in experiment [8] is “inactive”. For the same compound, the activity (max response) in experiment [11] was -4% (inactive).

The record behind these values is PubChem BioAssay (NCATS).
